This is one part of a sample in which hits are shown more often than they occur.
Cruzain noTriton – inhibitors of Trypanosoma cruzi cruzain without detergent; P25779; purified cruzain, Z-FR-AMC fluorescence, no detergent; Potency, µM, for inactives: max response, negative = inhibition, hits mostly inhibitors; hit rate 2.3% among 200,000;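 note: plate controls were enzyme without inhibitor for no effect and buffer without enzyme for full effect; nearly all actives have a fitted effect of over 40% in size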
Target sequence (P25779 123-467 limits assumed): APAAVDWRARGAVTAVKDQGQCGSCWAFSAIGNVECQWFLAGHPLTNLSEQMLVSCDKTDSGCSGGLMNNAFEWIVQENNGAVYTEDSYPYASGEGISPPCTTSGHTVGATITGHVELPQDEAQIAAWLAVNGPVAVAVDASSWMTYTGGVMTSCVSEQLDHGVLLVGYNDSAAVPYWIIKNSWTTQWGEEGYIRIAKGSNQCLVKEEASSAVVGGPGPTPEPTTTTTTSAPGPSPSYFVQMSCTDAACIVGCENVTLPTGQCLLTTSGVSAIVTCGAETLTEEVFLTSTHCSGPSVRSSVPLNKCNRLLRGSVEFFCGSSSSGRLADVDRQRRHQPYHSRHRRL
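Detergent-free condition (0.00005% Triton X-100) in acetate buffer pH 5.5 with DTT. 1.5 nM enzyme and compound were pre-mixed 15 min, then 2 uM Z-FR-AMC substrate added; reaction progress from fluorescence change between first and third reads (60 s).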
Cruzain inh Det – blocks cruzain activity in presence of Triton detergent; P25779; purified cruzain, Z-FR-AMC fluorescence, 0.01% Triton; Potency, µM, for inactives: max response, negative = inhibition, most hits filed as inhibitors; hit rate 0.43% among 200,000; AID 1478;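 note: plate controls were neutral wells for no effect and buffer without enzyme for full effect; nearly all actives have a fitted effect of over 40% in size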
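Sodium acetate buffer (100 mM, pH 5.5) containing 5 mM DTT and 0.01% Triton X-100 hosted 1.5 nM cruzain and test compound for 15 min at room temperature. Cleavage of 2 uM Z-FR-AMC was then tracked by fluorescence.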
NS1 inh – inhibitors of influenza NS1 protein function; hit rate 0.4% among 270,000; Potency, µM (top dose mostly 46.1 µM), without a hit: at the highest dose activity, positive = more growth; calls by dose curve; note: actives are rising curves; nearly all actives have a fitted effect of over 50% in size
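In this qHTS, NS1 from influenza A is expressed in budding yeast, where it slows growth. Cells are switched from glucose to 2% galactose medium (pH 6.0, -URA), treated with compound, and growth recovery is read at OD600.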
* marks the source's active call; other numbers are inactive results. Unless noted, calls come from the whole dose curve; as a rule, active = well fitted curve in the direction sought with a large enough effect; inconclusive = small, poorly fitted or top-dose-only effect, or another doubt; inactive = no such curve, though single readings can be large; an effect the other way counts as inactive or inconclusive. Potency is the fitted concentration of half-maximal effect.

Screening O=S(=O)(c1ccc(Cl)cc1)n1ccc(-c2cccc(OCc3c(F)cccc3Cl)c2)n1 returned Cruzain noTriton 20µM*, Cruzain inh Det 3.6% and NS1 inh 23.4%.
Screening COc1cc(C(=O)N/N=C/c2ccc(OC(=O)c3ccccc3)c(OC)c2)ccc1O returned NS1 inh -3.3%.
`O=C(COc1ccc2ccccc2c1Br)NC(=S)Nc1cccc(CO)c1` gave Cruzain noTriton 31.6µM*, Cruzain inh Det -6.7% and NS1 inh -4.7%.
For O=S(=O)(c1ccc(S(=O)(=O)N2CCN(C/C=C/c3ccccc3)CC2)cc1)N1CCCC1 the results were Cruzain noTriton inconclusive, Cruzain inh Det 1.7% and NS1 inh -4.5%.
COC(=O)C1(C(F)(F)F)C2C=CC(C2)N1S(=O)(=O)c1ccc(C)cc1 (stereo unspecified) was read as NS1 inh -2.1%.
`CCCCc1nc(N)c(C#N)c(-c2ccco2)c1CCC` gave Cruzain noTriton 20µM*, Cruzain inh Det 25.1µM* and NS1 inh 14.0%.
`O=C(NCCc1nc2ccccc2[nH]1)c1ccc(Cl)c([N+](=O)[O-])c1` gave Cruzain noTriton 2µM*, Cruzain inh Det 1.26µM* and NS1 inh 5.4%.
For CCOC(=O)CCc1c(C)c2ccc(OCc3ccc([N+](=O)[O-])cc3)cc2oc1=O the results were Cruzain noTriton 10µM*, Cruzain inh Det 0.4% and NS1 inh 1.3%.
O=C1/C(=C\c2cc(Br)cc(Br)c2O)SC(=S)N1Cc1ccccc1 was read as NS1 inh -4.6%.
Cc1ccccc1-n1c(O)cc(=O)[nH]c1=S was read as NS1 inh 4.8%.
`O=C(NC1CCCCC1)Oc1cccc2ccccc12` gave NS1 inh 2.7%.
O=C(Nc1ccccc1)Nc1nc(-c2ccccc2)cs1 was read as NS1 inh -6.1%.
Screening O=C(c1ccco1)c1cn(CCOc2ccc(F)cc2)c2ccccc12 returned Cruzain noTriton 17.0% and Cruzain inh Det -9.6%.
CCc1cc2c(=O)c(-c3cnn(-c4ccccc4)c3)c(C)oc2cc1OCC(=O)Nc1cccc(C)c1 was read as Cruzain noTriton inconclusive, Cruzain inh Det -1.8% and NS1 inh 9.8%.
For CCN1CCN(Cc2nc3c(c(=O)n(C)c(=O)n3C)n2C(C)C(C)=O)CC1 (stereo unspecified) the results were Cruzain noTriton -12.7%, Cruzain inh Det 2.5% and NS1 inh -1.6%.
`CN(C)c1ccc(/C=N/OC(=O)Nc2ccccc2)cc1` gave NS1 inh -11.0%.
Cc1ccccc1-n1c(SCC(=O)N/N=C/C=C/c2ccccc2[N+](=O)[O-])nc2ccccc2c1=O was read as Cruzain noTriton inconclusive, Cruzain inh Det -0.9% and NS1 inh inconclusive.
COc1ccc2cc3cc(C(=O)NCc4ccco4)oc3nc2c1 was read as Cruzain noTriton 5.6%, Cruzain inh Det -8.0% and NS1 inh -10.8%.
`O=C(NCCc1ccc(Cl)cc1)c1ccc2c(c1)N(Cc1ccccc1F)C(=O)c1ccccc1S2(=O)=O` gave Cruzain noTriton inconclusive and Cruzain inh Det 0.7%.
Screening Cc1ccc(S(=O)(=O)c2nnn3c2nc(NCc2ccc4c(c2)OCO4)c2sccc23)cc1C returned Cruzain noTriton 25.1µM* and Cruzain inh Det -5.7%.
For O=C(Nc1nnc(C2CC2)s1)c1cc2c(s1)CCCCCC2 the results were Cruzain noTriton 6.31µM*, Cruzain inh Det 6.1% and NS1 inh -1.8%.
Cn1c(=O)c(=O)n(C)c2cc(S(=O)(=O)CCC(=O)Nc3cccc(C(F)(F)F)c3)ccc21 was read as Cruzain noTriton -13.1%, Cruzain inh Det -2.3% and NS1 inh 20.1%.
Screening Cc1ccccc1NC(=O)Cc1nnc(SCC(=O)c2ccc(Br)cc2)n1C returned Cruzain noTriton -7.2%, Cruzain inh Det 3.0% and NS1 inh 10.3%.
COc1ccc(C2CC(c3ccccc3)=NN2c2ccc(N)cc2)cc1 (stereo unspecified) was read as Cruzain noTriton 20µM*, Cruzain inh Det -10.4% and NS1 inh inconclusive.
`CC(C)(C)OC(=O)CNC(=O)c1[nH]cnc1C(=O)N[C@@H](Cc1ccccc1)C(=O)OC(C)(C)C` gave NS1 inh -5.9%.
Screening O=C(CCN1CCOCC1)c1ccc2c(c1)OCCO2 returned Cruzain noTriton -13.9%, Cruzain inh Det -22.6% and NS1 inh -30.6%.
`O=C(Nc1nc(-c2ccc(S(=O)(=O)N3CCCC3)cc2)cs1)C1COc2ccccc2O1` (stereo unspecified) gave Cruzain noTriton 10µM*, Cruzain inh Det 1.5% and NS1 inh 7.94µM*.
For CSc1cccc(NC(=S)NCCCN2CCN(c3ccc(F)cc3)CC2)c1 the results were NS1 inh 1.9%.
CCCCc1c(O)nc(SCC(=O)N2CCOCC2)n(-c2ccc(OC)cc2)c1=O was read as NS1 inh 6.3%.
Screening C[C@H](NC(=O)c1nc[nH]c1C(=O)N[C@@H](C)C(=O)OC(C)(C)C)C(=O)OCc1ccccc1 returned NS1 inh 14.1%.
